Test results reported in article PMC5540273 (PLoS ONE, 2017).

Columns and labels:
Conditions in all cases: concentration: 1 μM, replicates: in singlicate; n = 1
[1] = tested on: MAP3K15
[2] = tested on: MAP3K1
[3] = tested on: MAP3K2
[4] = tested on: MAP3K3
[5] = tested on: MAP3K4
[6] = tested on: MAP4K2
[7] = tested on: MAP4K3
[8] = tested on: MAP4K4
[9] = tested on: MAP4K5
[10] = tested on: MAPKAPK2
[11] = tested on: MAPKAPK5
[12] = tested on: MARK1
[13] = tested on: MARK2
[14] = tested on: MARK3
[15] = tested on: MARK4
[16] = tested on: MAST1
[17] = tested on: T1, MEK1
T1 construct: gene MAP2K1

[18] = tested on: T2, MEK2
T2 construct: gene MAP2K2

[19] = tested on: T3, MEK3
T3 construct: gene MAP2K3

[20] = tested on: T4, MEK4
T4 construct: gene MAP2K4
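Further: KINOMEscan kinase panel screen.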

SMILES | %Inh [1] | %Inh [2] | %Inh [3] | %Inh [4] | %Inh [5] | %Inh [6] | %Inh [7] | %Inh [8] | %Inh [9] | %Inh [10] | %Inh [11] | %Inh [12] | %Inh [13] | %Inh [14] | %Inh [15] | %Inh [16] | %Inh [17] | %Inh [18] | %Inh [19] | %Inh [20]
COc1cccc(NC(=O)NC2CCN(c3ccnc(Nc4cc(OC)c(OC)c(OC)c4)n3)C2)c1 (stereo not drawn) [GSK1379763] | 0% | 80% | 3% | 0% | 39% | 0% | 12% | 56% | 81% | 0% | 0% | 0% | 0% | 0% | 0% | 0% | 0% | 9% | 8% | 12%
Cl.Cl.NCC(C(=O)Nc1cc(Br)c(-c2ccnc3[nH]ccc23)s1)c1ccccc1 (stereo not drawn) [GSK1269851] | 0% | 17% | 13% | 0% | 63% | 13% | 0% | 20% | 0% | 0% | 0% | 0% | 55% | 0% | 0% | 13% | 1% | 0% | 50% | 11%
O=C(Nc1n[nH]c2nc(-c3ccc(O)cc3)ccc12)C1CC1 [SB-710363] | 32% | 10% | 13% | 30% | 0% | 41% | 0% | 53% | 0% | 0% | 4% | 0% | 38% | 0% | 0% | 36% | 0% | 8% | 36% | 10%
Cl.c1ccc(-c2ccc3c(Nc4ccc5[nH]ccc5c4)ccnc3c2)nc1 [GW440138] | 0% | 1% | 0% | 0% | 9% | 46% | 0% | 12% | 0% | 9% | 0% | 0% | 0% | 0% | 0% | 0% | 0% | 0% | 0% | 0%
CCS(=O)(=O)c1ccc(OC)c(Nc2nccc(-c3c(-c4cccc(NC(=O)c5c(F)cccc5F)c4)nn4ncccc34)n2)c1 [GSK326180] | 0% | 10% | 6% | 0% | 7% | 0% | 22% | 3% | 0% | 34% | 0% | 6% | 22% | 0% | 9% | 0% | 31% | 18% | 2% | 25%
Clc1ccc(-c2nn3ncccc3c2-c2ccnc(Nc3ccc4c(c3)OCCO4)n2)cc1 [GW829116] | 0% | 0% | 7% | 2% | 0% | 0% | 0% | 12% | 0% | 0% | 0% | 0% | 0% | 20% | 0% | 0% | 6% | 27% | 14% | 1%
CCn1c(-c2nonc2N)nc2c(C#CC(C)(C)O)nc(OC[C@H](N)c3ccccc3)cc21 [GSK943949] | 0% | 0% | 57% | 55% | 1% | 19% | 11% | 8% | 40% | 0% | 7% | 54% | 0% | 0% | 37% | 4% | 1% | 0% | 69% | 15%
CNC(=O)c1ccccc1Nc1nc(Nc2ccc(N3CCOCC3)cc2)ncc1Cl.Cl [GSK1576028] | 36% | 22% | 99.5% | 99.4% | 90.1% | 93.5% | 98.9% | 28% | 81% | 0% | 0% | 95.2% | 92.6% | 95.5% | 96.8% | 0% | 88% | 87% | 87% | 74%
NCCCC(NC(=O)c1cc(Br)c(-c2ccnc3[nH]ccc23)s1)c1ccccc1.O=C(O)C(F)(F)F.O=C(O)C(F)(F)F (stereo not drawn) [GSK1287544] | 23% | 9% | 24% | 0% | 9% | 31% | 4% | 17% | 2% | 0% | 0% | 0% | 2% | 20% | 4% | 0% | 0% | 0% | 71% | 50%
